This is a sample that favours compounds with a hit; in the whole collection about 2.4% have one here.
FEN1 inh-1 = blocks human flap endonuclease 1; Potency, µM (highest dose often 114 µM), inactives show at the top dose activity change, negative = inhibition, most hits filed as inhibitors; 390,000 tested, 0.35% active; P39748; Recombinant FEN1 flap cleavage, fluorescence, 15 min; note: potency is the fitted concentration of half-maximal effect; % is set by controls: 0 for no effect and ±100 for the full control effect; nearly all actives have a fitted effect of over 65% in size
Target sequence (P39748 whole entry, looked up): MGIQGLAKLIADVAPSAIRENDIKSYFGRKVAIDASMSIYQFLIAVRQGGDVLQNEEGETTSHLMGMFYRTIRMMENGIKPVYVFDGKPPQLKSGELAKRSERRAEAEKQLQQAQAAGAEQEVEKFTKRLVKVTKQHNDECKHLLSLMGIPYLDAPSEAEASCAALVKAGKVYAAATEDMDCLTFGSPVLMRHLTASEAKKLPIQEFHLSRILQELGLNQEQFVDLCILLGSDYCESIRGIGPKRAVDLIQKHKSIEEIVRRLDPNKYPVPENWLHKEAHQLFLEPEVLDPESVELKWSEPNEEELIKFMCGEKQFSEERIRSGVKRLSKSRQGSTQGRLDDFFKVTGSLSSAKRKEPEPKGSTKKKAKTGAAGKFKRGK
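FEN1 at 10 nM, compound pretreatment for 15 min (room temperature), 50 nM final substrate to initiate; endpoint reads at 0 and 15 min; DMSO-only plates used as vehicle background.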
POLB inh = DNA polymerase beta (human) inhibition. Potency, µM (series often up to 114 µM), for the others: at the top dose activity change, negative = inhibition, hits mostly inhibitors. AID 485314. Pol beta primer extension/strand displacement, fluorescence kinetic. 340,000 tested, 1.3% active. P06746; note: potency is the fitted concentration of half-maximal effect; % is set by controls: 0 for no effect and ±100 for the full control effect
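Pol beta (10 nM) and compounds were preincubated 15 min at room temperature, then 50 nM substrate (final) started primer extension/strand displacement. Reads were taken at 0 and 10 min; concentration-response data were fitted to a four-parameter Hill equation.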
TDP1 block = TDP1 (human) enzyme inhibition. recombinant TDP1, AlphaScreen DNA substrate cleavage. Potency, µM (titrated, usually from 130 µM), for inactives: top-dose activity change, negative = inhibition, most hits filed as inhibitors. 350,000 tested, 0.28% active. AID 485290; note: potency is the fitted concentration of half-maximal effect; % is set by controls: 0 for no effect and ±100 for the full control effect; nearly all actives have a fitted effect of over 40% in size
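Signal: AlphaScreen proximity between streptavidin donor and anti-FITC acceptor beads on intact substrate. Reaction: Tdp1 1 nM, substrate 15 nM final, 5 min RT after 15 min compound preincubation.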
Pol kappa inh-1 = blocks human DNA polymerase kappa activity; Potency, µM (series often up to 107 µM), without a hit: at the top dose activity, negative = inhibition, most hits filed as inhibitors; Q9UBT6; purified Pol kappa, fluorescent DNA synthesis assay, 10 min; 400,000 tested, 0.53% active; note: potency is the fitted concentration of half-maximal effect; % is set by controls: 0 for no effect and ±100 for the full control effect
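10 nM Pol kappa preincubated 15 min at room temperature with compounds, then reaction started with substrate at 50 nM final. Fluorescence read kinetically at 0 and 10 min; buffer-only wells served as negative control.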
Pol eta inh-1 = blocks human DNA polymerase eta activity. 390,000 tested, 1.2% active. recombinant Pol eta, fluorescent DNA replication assay. Potency, µM (highest dose often 114 µM), without a hit: top-dose activity change, negative = inhibition, actives largely listed as inhibitors; note: potency is the fitted concentration of half-maximal effect; % is set by controls: 0 for no effect and ±100 for the full control effect
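Pol eta (10 nM) was preincubated with compounds for 15 min at room temperature, after which fluorescent replication substrate (50 nM final) was added to start the reaction. Fluorescence was read kinetically at 0 and 10 min.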
POLI inh = inhibitors of human DNA polymerase iota | AID 588590 | 390,000 tested, 1% active | Potency, µM (doses to about 115 µM), for the others: at the highest dose activity, negative = inhibition, hits mostly inhibitors | Q9UNA4 | Pol iota fluorescent replication assay, 10 min; note: potency is the fitted concentration of half-maximal effect
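Pol iota at 10 nM preincubated 15 min with compounds at room temperature; reaction started with fluorescent substrate, 50 nM final. Fluorescence read kinetically at 0 and 10 min; buffer-only wells as negative control.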
TbPGK inh = blocks T. brucei phosphoglycerate kinase. Potency, µM (highest dose often 57.5 µM), without a hit: top-dose activity change, negative = inhibition, actives largely listed as inhibitors. TbPGK coupled GAPDH assay, Kinase-Glo luminescence. shares compounds with Pol kappa inh-1. 500 tested, 79% active; note: potency is the fitted concentration of half-maximal effect; % is set by controls: 0 for no effect and ±100 for the full control effect; nearly all actives have a fitted effect of over 65% in size
POLI cherry-pick = Human Pol iota inhibitor confirmatory assay; Pol iota primer extension, TAMRA/BHQ fluorescence; 1,500 tested, 77% active; Potency, µM, usual class: inhibitors; shares compounds with Pol kappa inh-1; note: potency is the fitted concentration of half-maximal effect
GALK inh confirm = galactokinase (human) inhibition, confirmation; shares compounds with Pol eta inh-1; purified GALK, Kinase-Glo ATP depletion luminescence; Potency, µM (highest dose often 115 µM), inactives show at the top dose activity, negative = inhibition, actives largely listed as inhibitors; 150 tested, 70% active; AID 2015
Target sequence (P51570 whole entry, looked up): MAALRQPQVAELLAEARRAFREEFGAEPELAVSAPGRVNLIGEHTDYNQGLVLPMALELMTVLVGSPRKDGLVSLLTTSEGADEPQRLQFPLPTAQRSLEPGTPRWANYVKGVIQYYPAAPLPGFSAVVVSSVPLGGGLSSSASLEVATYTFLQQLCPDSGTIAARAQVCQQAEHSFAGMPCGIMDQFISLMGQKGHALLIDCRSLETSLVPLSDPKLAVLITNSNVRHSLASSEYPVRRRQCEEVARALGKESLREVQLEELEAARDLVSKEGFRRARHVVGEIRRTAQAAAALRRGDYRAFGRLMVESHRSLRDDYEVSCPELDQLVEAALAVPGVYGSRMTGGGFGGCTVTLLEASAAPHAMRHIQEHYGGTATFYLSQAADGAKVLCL
Redox cycling = counter-screen for GALK inhibitors: redox cycling H2O2 generation; Phenol red-HRP H2O2 redox cycling, absorbance 600 nm; Potency, µM (top dose mostly 115 µM), for the others: at the top dose activity change, negative = H2O2 signal, actives largely listed as inhibitors; AID 2035; 150 tested, 40% active; shares compounds with Pol eta inh-1
HEK293 viability = HEK-293 cytotoxicity, GALK inhibitor secondary; 170 tested, 10% active; Potency, µM (series often up to 46.1 µM), for inactives: top-dose activity change, negative = cytotoxicity, hits mostly inhibitors; shares compounds with Pol eta inh-1; HEK-293 viability, ATP luminescence (CellTiter-Glo), 24/48 h; note: potency is the fitted concentration of half-maximal effect; % is set by controls: 0 for no effect and ±100 for the full control effect
Pol kappa inh-2 = confirmation of human DNA polymerase kappa inhibitors. purified Pol-kappa, fluorescent strand-displacement substrate. shares compounds with Pol eta inh-1. Potency, µM, actives largely listed as inhibitors. 920 tested, 76% active; note: potency is the fitted concentration of half-maximal effect
Pol eta inh-2 = confirmation of human DNA polymerase eta inhibitors; shares compounds with Pol eta inh-1; Pol eta primer extension, TAMRA/BHQ fluorescence, 10 min; Potency, µM, hits mostly inhibitors; 2,600 tested, 64% active; AID 720502; note: potency is the fitted concentration of half-maximal effect
FEN1 inh-2 = confirmation of human FEN1 inhibitors | AID 720498 | Potency, µM, actives largely listed as inhibitors | 880 tested, 79% active | shares compounds with FEN1 inh-1 | FEN1 flap cleavage, TAMRA/BHQ2 fluorogenic DNA substrate; note: potency is the fitted concentration of half-maximal effect; nearly all actives have a fitted effect of over 60% in size
Numbers without * were called inactive; [ ] = another dose, or the depositor's remark. Calls come from the whole dose curve; as a rule, active = well fitted curve in the direction sought with a large enough effect; inconclusive = small, poorly fitted or top-dose-only effect, or another doubt; inactive = no such curve, though single readings can be large; an effect the other way counts as inactive or inconclusive.

`CC(c1nccs1)N(C)C(=O)c1cn(Cc2cccc3ccccc23)nn1` (stereo not drawn) gave FEN1 inh-1 16%, POLB inh -1%, TDP1 block 4%, Pol kappa inh-1 -8%, Pol eta inh-1 -4% and POLI inh 38%.
For O=Cc1ccc(Cl)cc1Cl the results were TDP1 block 16%.
Screening On1ccccc1=S returned FEN1 inh-1 inconclusive, Pol kappa inh-1 -6%, Pol eta inh-1 1% and POLI inh inconclusive.
CCC(Oc1ccc(Cl)cc1)C(=O)OC1CC2CCC(C1)N2C (stereo not drawn) was read as TDP1 block 7% and Pol kappa inh-1 8%[19.4 µM].
`O=[N+]([O-])c1cc(S(=O)(=O)c2ccc(O)c([N+](=O)[O-])c2)ccc1O` gave FEN1 inh-1 inconclusive, POLB inh 11µM*, Pol kappa inh-1 45µM*, Pol eta inh-1 2.8µM*, POLI inh 18µM*, POLI cherry-pick 60*, Pol kappa inh-2 6.7* and Pol eta inh-2 30*.
For COC(=O)c1nc(-c2ccc3c(n2)C(=O)C(N)=C(OC)C3=O)c(N)c(-c2ccc(OC)c(OC)c2O)c1C the results were FEN1 inh-1 16µM*, POLB inh inconclusive, TDP1 block 1%, Pol kappa inh-1 inconclusive, Pol eta inh-1 10µM*, POLI inh 8.9µM*, POLI cherry-pick 47*, GALK inh confirm 5.3µM*, Redox cycling 6.7µM*, HEK293 viability -4%, Pol eta inh-2 inconclusive and FEN1 inh-2 38*.
Screening COc1ccc(NC(=O)CCn2cnc3onc(-c4ccc(F)cc4)c3c2=O)cc1OC returned FEN1 inh-1 -3%, POLB inh -3%, TDP1 block 1%, Pol kappa inh-1 -4%, Pol eta inh-1 -12% and POLI inh inconclusive.
For CCOc1cc(C=C2C(=O)NC(=S)NC2=O)ccc1O the results were FEN1 inh-1 -15%, Pol kappa inh-1 -14%, Pol eta inh-1 -14% and POLI inh inconclusive.
Screening Cc1cc(/C=C2\C(=O)NC(=O)N(c3ccc(Cl)cc3)C2=O)c(C)n1-c1cccc(C(=O)O)c1 returned FEN1 inh-1 inconclusive, POLB inh inconclusive, Pol kappa inh-1 -96%, Pol eta inh-1 20µM*, POLI inh 18µM*, POLI cherry-pick 60*, Pol kappa inh-2 17* and Pol eta inh-2 6.7*.
CCCCn1c(O)c(/C=C2/C=CC=N2)c(=O)[nH]c1=O was read as FEN1 inh-1 -12%, POLB inh 14%, TDP1 block 1%, Pol kappa inh-1 -1%, Pol eta inh-1 -14% and POLI inh inconclusive.
For CN(C)c1ccc(/C=C2/C(=O)NC(=O)N(Cc3ccco3)C2=O)cc1 the results were FEN1 inh-1 -29%, POLB inh inconclusive, TDP1 block 28µM*, Pol kappa inh-1 35µM*, Pol eta inh-1 6.3µM*, POLI inh 16µM*, POLI cherry-pick 67*, Pol kappa inh-2 30* and Pol eta inh-2 38*.
For COC12C(COC(N)=O)C3=C(C(=O)C(C)=C(N)C3=O)N1CC1C2N1C (stereo not drawn) the results were FEN1 inh-1 11%, POLB inh -19%, TDP1 block inconclusive, Pol kappa inh-1 -35%, Pol eta inh-1 50µM*, POLI inh inconclusive and POLI cherry-pick 38*.
`CC(C)CS(=O)(=O)C1=NN2C(=N)/C(=C\c3ccc(OC(=O)c4ccco4)cc3)C(=O)N=C2S1` gave FEN1 inh-1 -9%, POLB inh 45µM*, Pol kappa inh-1 inconclusive, Pol eta inh-1 20µM*, POLI inh 14µM*, POLI cherry-pick 75*, Pol eta inh-2 24* and FEN1 inh-2 inconclusive.
Screening CC(C)(OOC(C)(C)c1ccccc1)c1ccccc1 returned TDP1 block 5%.
COc1ccc(/C=C2/C(=O)N(Cc3ccco3)C(=O)N(C(C)C)C2=O)cc1 was read as FEN1 inh-1 inconclusive, POLB inh 20µM*, TDP1 block -13%, Pol kappa inh-1 20µM*, Pol eta inh-1 4.5µM*, POLI inh 7.9µM*, TbPGK inh inconclusive, POLI cherry-pick 21*, Pol eta inh-2 11* and FEN1 inh-2 27*.

Source: PubChem (National Center for Advancing Translational Sciences (NCATS))
